Test results published in PubChem BioAssay AID1159580 (chemical genetic matrix, 2015).
Values joined by “and” are separate entries in the source; they are usually repeats but may differ in a detail not shown here. Equal entries are not always repeated. The campaign covered roughly 5,500 compounds. About 2,000 (36%) were called active. About 18% were inconclusive and are not listed. No stated cut-off is given here; in the data, active means normalized growth mostly below about 0.91 (no sharp cut-off); inconclusive means no clear call, values can overlap the other calls; inactive means mostly above about 0.92. This is one part of the list.

Test: chemical genetic growth profiling, strain panel (AID 1159580);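 further: tested at 20 µM; growth read once vehicle control cultures reached saturation at 30 °C; 1 = growth at the plate median or of vehicle wells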
Details: growth OD

Measured: normalized growth

C[C@@H]1OC(O[C@H]2[C@H](O)[C@@H](O)[C@H](OC[C@H]3O[C@@H](OC(=O)[C@]45CCC(C)(C)CC4C4=CCC6[C@@]7(C)CC[C@H](OC8OC[C@H](O)[C@H](O)[C@H]8OC8O[C@@H](C)[C@H](O)[C@@H](O)[C@H]8O)[C@@](C)(CO)C7CC[C@@]6(C)[C@]4(C)CC5)[C@H](O)[C@@H](O)[C@@H]3O)O[C@@H]2CO)[C@H](O)[C@H](O)[C@H]1O (some centres undefined)
inactive: S. cerevisiae deletion strains, locus YBR021W, strain FUR4, stronger effect = lower value 0.991 | S. cerevisiae deletion strains, locus YBR229C, strain ROT2, stronger effect = lower value 0.987 | S. cerevisiae deletion strains, locus YCL029C, strain bik1, stronger effect = lower value 0.985 | S. cerevisiae deletion strains, locus YDL035C, strain GPR1, stronger effect = lower value 1 | S. cerevisiae deletion strains, locus YDL074C, strain BRE1, stronger effect = lower value 0.99 | S. cerevisiae deletion strains, locus YDL101C, strain DUN1, stronger effect = lower value 0.992 | S. cerevisiae deletion strains, locus YDL134C, strain PPH21, stronger effect = lower value 1.02 | S. cerevisiae deletion strains, locus YDL185W, strain tfp1, stronger effect = lower value 0.97 | S. cerevisiae deletion strains, locus YDL192W, strain arf1, stronger effect = lower value 0.985 | S. cerevisiae deletion strains, locus YDR101C, strain arx1, stronger effect = lower value 0.995 | S. cerevisiae deletion strains, locus YDR150W, strain NUM1, stronger effect = lower value 0.998 | S. cerevisiae deletion strains, locus YDR162C, strain NBP2, stronger effect = lower value 1.02 | S. cerevisiae deletion strains, locus YDR318W, strain mcm21, stronger effect = lower value 0.993 | S. cerevisiae deletion strains, locus YDR388W, stronger effect = lower value 0.986 | S. cerevisiae deletion strains, locus YDR502C, strain sam2, stronger effect = lower value 0.99 | S. cerevisiae deletion strains, locus YEL061C, strain CIN8, stronger effect = lower value 0.993 | S. cerevisiae deletion strains, locus YER110C, stronger effect = lower value 0.986 | S. cerevisiae deletion strains, locus YER155C, strain BEM2, stronger effect = lower value 0.989 | S. cerevisiae deletion strains, locus YER167W, strain BCK2, stronger effect = lower value 1 | S. cerevisiae deletion strains, locus YGL078C, strain dbp3, stronger effect = lower value 0.985 | S. cerevisiae deletion strains, locus YGL086W, strain mad1, stronger effect = lower value 1.01 | S. cerevisiae deletion strains, locus YGL248W, strain PDE1, stronger effect = lower value 0.991 | S. cerevisiae deletion strains, locus YGR135W, strain pre9, stronger effect = lower value 0.993 | S. cerevisiae deletion strains, locus YGR229C, strain SMI1, stronger effect = lower value 1.01 | S. cerevisiae deletion strains, locus YGR252W, strain gcn5, stronger effect = lower value 0.987 | S. cerevisiae deletion strains, locus YHR030C, strain SLT2, stronger effect = lower value 0.997 and 1.02 | S. cerevisiae deletion strains, locus YHR079C, strain IRE1 (second series), stronger effect = lower value 0.993 | S. cerevisiae deletion strains, locus YHR079C, strain IRE1, stronger effect = lower value 1.01 | S. cerevisiae deletion strains, locus YHR094C, strain hxt1, stronger effect = lower value 0.996 | S. cerevisiae deletion strains, locus YHR129C, strain ARP1, stronger effect = lower value 0.99 | S. cerevisiae deletion strains, locus YHR200W, strain rpn10, stronger effect = lower value 0.997 | S. cerevisiae deletion strains, locus YIL066C, strain RNR3, stronger effect = lower value 1 | S. cerevisiae deletion strains, locus YIL073C, strain SPO22, stronger effect = lower value 0.993 | S. cerevisiae deletion strains, locus YIL125W, strain kgd1, stronger effect = lower value 0.983 | S. cerevisiae deletion strains, locus YIR030C, strain dcg1, stronger effect = lower value 1 | S. cerevisiae deletion strains, locus YJL095W, strain BCK1, stronger effect = lower value 1.01 and 0.985 | S. cerevisiae deletion strains, locus YJL134W, strain LCB3, stronger effect = lower value 0.991 | S. cerevisiae deletion strains, locus YJL168C, strain set2, stronger effect = lower value 0.991 | S. cerevisiae deletion strains, locus YJL187C, strain SWE1 (second series), stronger effect = lower value 0.997 | S. cerevisiae deletion strains, locus YJR043C, strain POL32, stronger effect = lower value 1.02 | S. cerevisiae deletion strains, locus YJR066W, strain TOR1, stronger effect = lower value 0.967 | S. cerevisiae deletion strains, locus YJR075W, strain HOC1, stronger effect = lower value 1.02 | S. cerevisiae deletion strains, locus YKL009W, strain mrt4, stronger effect = lower value 0.968 | S. cerevisiae deletion strains, locus YKL068W, stronger effect = lower value 0.98 | S. cerevisiae deletion strains, locus YKL085W, strain MDH1 (second series), stronger effect = lower value 1 | S. cerevisiae deletion strains, locus YKL085W, strain MDH1, stronger effect = lower value 1 | S. cerevisiae deletion strains, locus YKL190W, strain CNB1, stronger effect = lower value 0.995 | S. cerevisiae deletion strains, locus YKR001C, strain vps1, stronger effect = lower value 0.984 | S. cerevisiae deletion strains, locus YLR039C, strain RIC1, stronger effect = lower value 1.04 | S. cerevisiae deletion strains, locus YLR058C, strain SHM2, stronger effect = lower value 0.988 | S. cerevisiae deletion strains, locus YLR102C, strain apc9, stronger effect = lower value 0.993 | S. cerevisiae deletion strains, locus YLR113W, strain HOG1, stronger effect = lower value 0.992 | S. cerevisiae deletion strains, locus YLR262C, strain YPT6, stronger effect = lower value 1.03 | S. cerevisiae deletion strains, locus YLR268W, strain sec22, stronger effect = lower value 0.992 | S. cerevisiae deletion strains, locus YLR330W, strain CHS5, stronger effect = lower value 0.989 | S. cerevisiae deletion strains, locus YLR342W, strain FKS1 (second series), stronger effect = lower value 1.01 | S. cerevisiae deletion strains, locus YLR371W, strain rom2, stronger effect = lower value 0.986 | S. cerevisiae deletion strains, locus YLR418C, strain cdc73, stronger effect = lower value 0.992 | S. cerevisiae deletion strains, locus YML016C, strain PPZ1, stronger effect = lower value 0.987 | S. cerevisiae deletion strains, locus YML032C, strain rad52, stronger effect = lower value 0.986 | S. cerevisiae deletion strains, locus YML124C, strain tub3, stronger effect = lower value 0.991 | S. cerevisiae deletion strains, locus YMR078C, strain ctf18, stronger effect = lower value 0.985 | S. cerevisiae deletion strains, locus YMR223W, strain ubp8, stronger effect = lower value 0.98 | S. cerevisiae deletion strains, locus YMR263W, strain SAP30, stronger effect = lower value 1.01 | S. cerevisiae deletion strains, locus YMR307W, strain GAS1, stronger effect = lower value 1.06 | S. cerevisiae deletion strains, locus YNL067W, strain RPL9B, stronger effect = lower value 1.01 | S. cerevisiae deletion strains, locus YNL128W, strain TEP1, stronger effect = lower value 0.994 | S. cerevisiae deletion strains, locus YNL153C, strain GIM3, stronger effect = lower value 1.02 | S. cerevisiae deletion strains, locus YNL183C, strain NPR1, stronger effect = lower value 0.983 | S. cerevisiae deletion strains, locus YNL233W, strain BNI4, stronger effect = lower value 1 | S. cerevisiae deletion strains, locus YNL250W, strain rad50, stronger effect = lower value 0.971 | S. cerevisiae deletion strains, locus YNL271C, strain bni1, stronger effect = lower value 0.987 | S. cerevisiae deletion strains, locus YNL298W, strain CLA4, stronger effect = lower value 0.993 | S. cerevisiae deletion strains, locus YNL307C, strain MCK1, stronger effect = lower value 0.989 | S. cerevisiae deletion strains, locus YNR052C, strain pop2, stronger effect = lower value 0.978 | S. cerevisiae deletion strains, locus YOL006C, strain TOP1, stronger effect = lower value 0.946 | S. cerevisiae deletion strains, locus YOL012C, strain htz1 0.966 | S. cerevisiae deletion strains, locus YOL147C, strain pex11, stronger effect = lower value 0.997 | S. cerevisiae deletion strains, locus YOR061W, strain CKA2, stronger effect = lower value 0.984 | S. cerevisiae deletion strains, locus YOR069W, strain VPS5, stronger effect = lower value 0.991 | S. cerevisiae deletion strains, locus YOR136W, strain idh2, stronger effect = lower value 0.979 | S. cerevisiae deletion strains, locus YOR144C, strain elg1, stronger effect = lower value 0.997 | S. cerevisiae deletion strains, locus YOR184W, strain ser1, stronger effect = lower value 1.01 | S. cerevisiae deletion strains, locus YOR231W, strain MKK1, stronger effect = lower value 0.983 | S. cerevisiae deletion strains, locus YOR316C, strain cot1, stronger effect = lower value 0.983 | S. cerevisiae deletion strains, locus YPL055C, strain LGE1, stronger effect = lower value 1.02 | S. cerevisiae deletion strains, locus YPL241C, strain CIN2, stronger effect = lower value 0.997 | S. cerevisiae deletion strains, locus YPL256C, strain CLN2, stronger effect = lower value 1.04 | S. cerevisiae deletion strains, locus YPR119W, strain clb2, stronger effect = lower value 0.991 | S. cerevisiae deletion strains, locus YPR141C, strain kar3, stronger effect = lower value 0.982 | S. cerevisiae deletion strains, locus YPR163C, strain tif3, stronger effect = lower value 0.994 | S. cerevisiae deletion strains, locus YPR167C, strain met16, stronger effect = lower value 0.985 | S. cerevisiae deletion strains, strain wtn01, stronger effect = lower value 1 | S. cerevisiae strains, strain wild type, stronger effect = lower value 0.994
